Screens: PubChem, several laboratories
Most compounds without a hit are left out; they make up all but 4.7% or so of the library.
RecA intein inh: Mtb RecA intein splicing inhibitors, primary screen, biochemical, fluorescence, HTS | cell-free RecA intein splicing | inhibition, % (test concentration not listed) | 290,000 compounds, 0.75% hits | AID 2221, 2009; in the data active = inhibition above about 30%;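 also: 0% = vehicle wells and 100% = reference inhibitor control wells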
FBA Mtb inh: Mtb FBA enzyme inhibitors, primary screen, biochemical, fluorescence, strain H37Rv. Fructose-bisphosphate aldolase (Mycobacterium tuberculosis (strain ATCC 25618 / H37Rv)), …. purified M. tuberculosis FBA, fluorescence read-out. inhibition, % at 1 µM. 360,000 compounds, 2.3% hits. AID 588726, 2011; in the data active = inhibition above about 27%;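 also: 0% = vehicle and 100% = reference inhibitor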
Target sequence (P9WQA3 whole entry, looked up): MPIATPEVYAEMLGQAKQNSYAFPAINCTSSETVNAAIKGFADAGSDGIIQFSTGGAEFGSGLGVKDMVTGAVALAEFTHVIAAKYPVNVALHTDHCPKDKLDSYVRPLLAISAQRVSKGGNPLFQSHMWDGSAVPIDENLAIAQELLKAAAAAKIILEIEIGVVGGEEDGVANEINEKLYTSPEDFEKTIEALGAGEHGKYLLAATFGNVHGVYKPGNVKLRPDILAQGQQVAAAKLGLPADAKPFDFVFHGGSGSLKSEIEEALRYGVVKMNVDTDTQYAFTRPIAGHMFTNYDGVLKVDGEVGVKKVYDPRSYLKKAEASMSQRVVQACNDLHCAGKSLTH
SARS 3CLpro inh: SARS-CoV 3CLpro protease inhibitors, primary screen, biochemical, quenched FRET | 290,000 compounds, 0.14% hits | recombinant SARS-CoV 3CLpro, quenched FRET peptide cleavage | inhibition, % at 6 µM | Replicase polyprotein 1ab (Severe acute respiratory syndrome coronavirus), P0C6X7; in the data active = inhibition above about 12%
GDH-TPI inh: GDH-TPI coupling enzyme inhibitors, primary screen, artefact control for M. tuberculosis FBA inhibitor project, biochemical, absorbance, full deck | GDH-TPI coupled enzyme counterscreen, NADH absorbance | inhibition, % at 4.8 µM | 360,000 compounds, 1.2% hits;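 also: 0% = DMSO wells and 100% = wells lacking the enzyme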
CCHF vOTU inh: CCHFV vOTU protease inhibitors, primary screen, biochemical, Pep-AMC substrate, fluorescence | inhibition, % at 11.5 µM | 370,000 compounds, 0.55% hits; also: 0% = vehicle wells with enzyme and 100% = no enzyme wells
DUSP3 inh: VHR1 phosphatase inhibitors, primary screen, biochemical, absorbance, uHTS; Dual specificity protein phosphatase 3 (Homo sapiens), P51452; recombinant VHR phosphatase, pNPP absorbance; inhibition, % at 13.3 µM; 290,000 compounds, 0.52% hits; AID 1654, 2009; in the data active = inhibition above about 50%
Target sequence (P51452 whole entry, looked up): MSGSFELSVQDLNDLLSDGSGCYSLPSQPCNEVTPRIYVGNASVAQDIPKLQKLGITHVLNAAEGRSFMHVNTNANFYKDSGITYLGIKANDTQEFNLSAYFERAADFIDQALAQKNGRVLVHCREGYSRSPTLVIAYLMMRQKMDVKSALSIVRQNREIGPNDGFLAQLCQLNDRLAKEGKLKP
* marks the source's active call; other numbers are inactive results; i = inactive; x = no result shown; + = active, no number. Rule as the data show it, unless noted: active = inhibition above about 30%; inactive = the rest.

SMILES	RecA intein inh	FBA Mtb inh	SARS 3CLpro inh	GDH-TPI inh	CCHF vOTU inh	DUSP3 inh
COc1ccc(C(=O)N(C)[C@H]2C[C@H]3c4[nH]c5c(-c6ccccc6)cccc5c4CCN3C(=O)[C@H]2[C@H](C)O)cc1	x	x	x	x	0	x
O=C1NCN(c2ccccc2)C12CCN(CCCC(c1ccc(F)cc1)c1ccc(F)cc1)CC2	38*	-1	3	4	1	11
C=CCn1c(N)c(C(=O)OC(C)(C)C)c2nc3ccccc3nc21	-133	+	2	22	-235	12
Cc1ccc(NC(=O)CN2CCN(C)CC2)cc1Br	4	-6	0	-6	14	-3
O=C(COC(=O)CCC1CCCC1)Nc1ccc(F)cc1Cl	x	0	x	-1	14	x
CCCCCCCCN1C(=O)[C@H](CC(=O)NCC2CCCCC2)C[C@@]2(C(=O)OCC)CCCC=C12	x	x	x	x	20	x
C=CCN=C1SCC(=O)N1S(=O)(=O)c1ccc(C)cc1	1	0	4	3	-12	-9
CN(C)CCNc1oc(/C=C/c2ccccc2)nc1C#N	-7	135*	1	10	-202	18
CCOC(=O)c1nc(NNC(=O)c2ccc([N+](=O)[O-])cc2)sc1C	-4	-5	-4	22	-4	51*
Cc1cccc(N=c2oc3cc(O)ccc3cc2C(N)=O)c1	-379	+	-2	8	-226	19
Cc1ccc(Cn2c(=N)c(C(=O)NCC3CCCO3)cc3c(=O)n4cccc(C)c4nc32)cc1 (stereo unspecified)	-2	+	-7	3	-286	2
CS(=O)(=O)N(CC(=O)NCC1CCCO1)c1cccc([N+](=O)[O-])c1 (stereo unspecified)	-2	1	7	-12	14	56*
N#CC(=Cc1ccc(O)cc1)C(N)=C(C#N)C#N	x	10	x	37*	10	x
CC(=O)c1c(C)n(CCc2ccc(Cl)cc2)c2ccc(O)cc12	-1	0	-1	52*	-7	38
CCOC(=O)CNC(=O)Cn1cnc2c(nnn2-c2ccc(OC)cc2)c1=O	0	1	-2	0	17	-20
COc1ccc(/C=N/N(CCC(=O)NC(C)(C)C)C2=NS(=O)(=O)c3ccccc32)cc1	-56	6	-1	47*	-3	2
CC1CCN(S(=O)(=O)N2CCC(C(=O)NC(C)c3ccccc3)CC2)CC1 (stereo unspecified)	x	-1	x	-5	-12	x
Cc1ccc2c(c1)c1ncnc(N3CCOCC3)c1n2C	-3	126*	1	10	-131	18
O=C(COc1ccc(CNC[C@H]2O[C@@H](n3ccc(=O)[nH]c3=O)[C@H](O)[C@@H]2O)cc1)Nc1ccccn1	x	-3	x	x	0	x
COc1ccc(-c2nc3c(s2)CN(S(C)(=O)=O)CC3)cc1OC	1	127*	-2	3	-59	-5
CCNC(=O)c1cc2c(=O)n3cccc(C)c3nc2n(CCc2ccccc2)c1=N	i	+	-4	9	-147	-12
CC(C)C(=O)Nc1nc(-c2ccc(S(=O)(=O)N3CCOCC3)cc2)cs1	0	59*	3	2	-4	-2
CCCCNC(=O)c1cn(CC)c2cc(N3CCN(C)CC3)c(F)cc2c1=O	x	22	0	9	-10	20
N=c1c(C(=O)NC2CCCC2)cc2c(=O)n3ccccc3nc2n1CCN1CCOCC1	-82	176*	-2	12	-37	6
C=CCn1c(SCC(=O)NCC2CCCO2)nc2sc(CC)cc2c1=O (stereo unspecified)	x	0	x	2	10	x
SMILES	RecA intein inh	FBA Mtb inh	SARS 3CLpro inh	GDH-TPI inh	CCHF vOTU inh	DUSP3 inh
CCOc1cc(/C=N/Nc2nn3cnnc3c3ccccc23)ccc1O	-5	-1	-5	32*	25	4
CCOC(=O)/C(=C/c1c(C)n(C)c2ccc([N+](=O)[O-])cc12)C(C)=O	-2	-8	0	31*	5	12
O=C(OCCc1cc2ccccc2c(=O)o1)c1cccc(Br)c1	x	4	x	8	4	x
COC(=O)COc1cc(Br)c(/C=C2/SC(=O)N(CC(=O)N3CCCC3)C2=O)cc1OC	-1	0	1	29	-5	13
Cc1cc(C(=O)NC2CCCCCCC2)ccc1[N+](=O)[O-]	-1	1	x	-1	-7	x
CCOC(=O)/C(C#N)=C/c1c(N2CCN(c3cccc(Cl)c3)CC2)nc2c(C)cccn2c1=O	1	1	4	-2	-8	-22
COC(=O)Cc1c(C)c2cc(Cl)c(OC(=O)c3ccco3)cc2oc1=O	-179	+	0	2	-200	4
CCOC(=O)c1nn(-c2ccc(C)cc2)c(=O)c2c(N)scc12	35*	-2	-1	-3	21	-18
CCN1c2ccccc2-c2nc3ccccc3n2C1c1ccco1 (stereo unspecified)	-65	+	2	9	-242	32
COc1cc(N)c(Cl)cc1C(=O)OCC(=O)NCC1CCCCC1	x	2	x	11	8	x
O=C(COc1ccc2ccc(=O)oc2c1)NCCCn1ccnc1	1	13	3	2	-2	7
COc1cc(N=C2C(=O)N3c4c(cccc42)C(C)=CC3(C)C)cc(OC)c1	20	7	5	4	4	-1
Cc1ccc(/C=N/NC(=O)c2c[nH]c3ccccc23)o1	0	-6	0	59*	x	24
CCn1cc(C(=O)Nc2nnc(C)s2)c(=O)c2cc(F)c(N3CCN(C(=O)c4ccco4)CC3)cc21	x	x	-3	x	x	x
Cc1ccc(OCC(=O)N/N=C/c2cc([N+](=O)[O-])ccc2N2CCCCC2)cc1	-7	-1	0	12	-3	-15
CC(C)(C)c1ccc(S(=O)(=O)N2CCC(C(=O)NCC3COCCO3)CC2)cc1 (stereo unspecified)	x	x	x	x	-6	x
CCN1CCN(C(=O)c2cc3c(=O)n4ccccc4nc3s2)CC1	-82	192*	2	18	-192	-14
CC(C)Oc1ccc(CNC(=O)Cn2ccc3cc(S(=O)(=O)N4CCCC4)ccc32)cc1	0	-1	1	7	2	53*
CC1CC(C)CN(C(=O)CCCNC(=O)c2ccc(Cl)cc2)C1 (stereo unspecified)	-1	2	-10	0	14	38
Cc1[nH]oc(=O)c1N=Nc1ccccc1	4	-5	5	23	4	-11
CCn1c(N)c(C(=O)NC2CCCCC2)sc1=S	-1	0	0	43*	-8	22
COc1ccc(-c2cc(-c3ccccc3)nc3ncnn23)cc1	-2	+	8	25	-227	35
O=C(NCC1CCCO1)C(c1cccs1)N(Cc1ccccc1)C(=O)c1ccc(-c2ccccc2)[nH]1 (stereo unspecified)	13	3	4	3	19	13
Cc1ccc(C)c(S(=O)(=O)Nc2ccc(O)c(C(=O)O)c2)c1	0	2	3	3	-3	9
